# Assays:
# Experiment in all cases: DAPPL (digital affinity profiling via proximity ligation, sequencing); 10 mM Tris-HCl pH 7.5, 50 mM NaCl, 1 mM DTT, 4% glycerol, room temperature, 30 min; GST-TFs on glutathione beads, 16-mer random dsDNA library, 0.1% formaldehyde crosslink after washing; high values mean tight binding
# [1] = target: T1, FLI1 (Homo sapiens, UniProt Q01543 1-452); settings: protein: recombinant; tags: N-terminal GST; dsDNA, one strand shown
# T1 sequence: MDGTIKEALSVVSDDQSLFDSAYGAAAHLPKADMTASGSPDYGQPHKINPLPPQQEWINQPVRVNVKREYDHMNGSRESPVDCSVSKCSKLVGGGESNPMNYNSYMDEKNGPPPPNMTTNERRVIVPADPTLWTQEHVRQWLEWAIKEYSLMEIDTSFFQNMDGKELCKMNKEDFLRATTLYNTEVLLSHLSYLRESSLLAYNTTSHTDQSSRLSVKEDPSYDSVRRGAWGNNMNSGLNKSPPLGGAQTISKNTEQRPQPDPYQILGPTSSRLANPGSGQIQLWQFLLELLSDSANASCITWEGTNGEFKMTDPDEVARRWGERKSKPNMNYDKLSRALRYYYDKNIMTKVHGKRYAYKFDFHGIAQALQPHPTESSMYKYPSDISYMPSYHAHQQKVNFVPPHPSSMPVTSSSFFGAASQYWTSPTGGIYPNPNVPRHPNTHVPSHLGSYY
# Summary of the method: (§1)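 Binding signal is defined as a hexamer's read frequency for one factor over its frequency for the tag-only sample. To obtain reads, GST-fused human transcription factors were expressed in yeast, captured on glutathione beads, barcoded with DNA and pooled with that sample. Pools met 200 nmole of a 16-mer random double-stranded DNA library in Tris/NaCl/DTT/glycerol buffer for 30 min at room temperature before washing, 0.1% formaldehyde crosslinking, proximity ligation (BsaI/T4 ligase, 1 h, 37 °C), PCR and Illumina NextSeq500 sequencing.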
# [2] = target: T2, ELK1 (Homo sapiens, UniProt P19419 1-428); settings: protein: recombinant; tags: N-terminal GST; dsDNA, one strand shown
# T2 sequence: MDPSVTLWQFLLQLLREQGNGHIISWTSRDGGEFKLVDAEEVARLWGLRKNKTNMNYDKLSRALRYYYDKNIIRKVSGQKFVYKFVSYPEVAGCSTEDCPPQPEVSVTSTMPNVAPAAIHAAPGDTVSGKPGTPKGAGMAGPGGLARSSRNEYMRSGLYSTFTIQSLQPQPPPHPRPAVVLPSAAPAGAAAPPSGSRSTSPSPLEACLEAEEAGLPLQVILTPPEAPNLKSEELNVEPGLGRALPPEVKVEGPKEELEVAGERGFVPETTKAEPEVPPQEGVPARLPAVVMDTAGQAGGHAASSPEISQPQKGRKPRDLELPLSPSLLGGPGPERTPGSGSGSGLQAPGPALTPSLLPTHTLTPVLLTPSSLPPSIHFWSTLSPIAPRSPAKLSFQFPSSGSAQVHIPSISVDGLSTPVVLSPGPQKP
# Summary of the method: as §1
# [3] = target: T3, GABPA (Homo sapiens, UniProt Q06546 1-454); settings: protein: recombinant; tags: N-terminal GST; dsDNA, one strand shown
# T3 sequence: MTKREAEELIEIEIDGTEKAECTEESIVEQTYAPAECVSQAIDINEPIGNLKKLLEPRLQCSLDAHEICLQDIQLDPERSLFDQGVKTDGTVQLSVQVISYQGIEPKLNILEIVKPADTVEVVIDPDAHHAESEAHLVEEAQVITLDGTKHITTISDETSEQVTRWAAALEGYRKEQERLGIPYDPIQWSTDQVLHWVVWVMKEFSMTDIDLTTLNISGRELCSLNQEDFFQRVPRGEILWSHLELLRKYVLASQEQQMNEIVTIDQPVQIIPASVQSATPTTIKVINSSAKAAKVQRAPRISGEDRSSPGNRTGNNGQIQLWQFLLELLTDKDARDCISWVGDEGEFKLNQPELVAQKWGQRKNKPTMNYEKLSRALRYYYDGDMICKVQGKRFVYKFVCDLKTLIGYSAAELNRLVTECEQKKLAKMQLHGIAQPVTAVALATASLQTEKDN
# Summary of the method: as §1
# [4] = target: T4, ERG (Homo sapiens, UniProt P11308 1-479); settings: protein: recombinant; tags: N-terminal GST; dsDNA, one strand shown
# T4 sequence: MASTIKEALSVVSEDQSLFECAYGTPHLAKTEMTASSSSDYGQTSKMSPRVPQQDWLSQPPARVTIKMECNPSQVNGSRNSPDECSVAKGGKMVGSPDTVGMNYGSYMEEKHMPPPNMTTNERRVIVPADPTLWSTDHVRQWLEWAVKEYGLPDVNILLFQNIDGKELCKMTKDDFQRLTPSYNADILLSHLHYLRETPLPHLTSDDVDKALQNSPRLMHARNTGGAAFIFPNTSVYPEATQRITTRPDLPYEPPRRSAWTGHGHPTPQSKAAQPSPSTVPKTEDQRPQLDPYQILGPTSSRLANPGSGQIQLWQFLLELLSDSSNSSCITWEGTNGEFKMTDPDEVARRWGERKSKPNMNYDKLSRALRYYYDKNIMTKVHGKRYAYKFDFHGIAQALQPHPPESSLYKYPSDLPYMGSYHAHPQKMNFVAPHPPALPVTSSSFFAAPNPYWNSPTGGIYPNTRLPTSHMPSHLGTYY
# Summary of the method: as §1
# [5] = target: ELF1 (Homo sapiens, UniProt P32519 1-619); settings: protein: recombinant; tags: N-terminal GST; dsDNA, one strand shown
# Summary of the method: as §1
# [6] = target: T5, EHF (Homo sapiens, UniProt Q9NZC4 1-300); settings: protein: recombinant; tags: N-terminal GST; dsDNA, one strand shown
# T5 sequence: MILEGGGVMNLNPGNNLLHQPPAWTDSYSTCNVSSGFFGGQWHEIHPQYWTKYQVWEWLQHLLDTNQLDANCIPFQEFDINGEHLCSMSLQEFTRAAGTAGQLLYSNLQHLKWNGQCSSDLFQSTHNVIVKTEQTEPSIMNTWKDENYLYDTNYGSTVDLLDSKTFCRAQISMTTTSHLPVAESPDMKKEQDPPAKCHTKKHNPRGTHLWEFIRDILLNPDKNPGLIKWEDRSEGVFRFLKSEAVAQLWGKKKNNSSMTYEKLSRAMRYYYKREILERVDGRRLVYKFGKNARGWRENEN
# Summary of the method: as §1
# [7] = target: SPI1 (Homo sapiens, UniProt P17947 1-270); settings: protein: recombinant; tags: N-terminal GST; dsDNA, one strand shown
# Summary of the method: as §1
# [8] = target: SPIB (Homo sapiens, UniProt Q01892 1-262); settings: protein: recombinant; tags: N-terminal GST; dsDNA, one strand shown
# Summary of the method: as §1
# [9] = target: T6, ELK3 (Homo sapiens, UniProt P41970 1-407); settings: protein: recombinant; tags: N-terminal GST; dsDNA, one strand shown
# T6 sequence: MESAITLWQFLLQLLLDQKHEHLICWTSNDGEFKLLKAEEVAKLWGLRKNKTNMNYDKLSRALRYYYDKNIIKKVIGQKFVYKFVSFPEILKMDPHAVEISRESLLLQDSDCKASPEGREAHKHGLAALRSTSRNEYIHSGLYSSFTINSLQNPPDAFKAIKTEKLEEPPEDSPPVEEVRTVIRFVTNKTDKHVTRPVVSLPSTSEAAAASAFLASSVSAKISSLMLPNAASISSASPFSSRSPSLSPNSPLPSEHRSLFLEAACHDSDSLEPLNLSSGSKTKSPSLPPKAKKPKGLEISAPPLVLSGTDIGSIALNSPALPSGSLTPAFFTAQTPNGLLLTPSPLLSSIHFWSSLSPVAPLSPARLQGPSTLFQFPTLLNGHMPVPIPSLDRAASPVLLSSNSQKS
# Summary of the method: as §1
# [10] = target: T7, FEV (Homo sapiens, UniProt Q99581 1-238); settings: protein: recombinant; tags: N-terminal GST; dsDNA, one strand shown
# T7 sequence: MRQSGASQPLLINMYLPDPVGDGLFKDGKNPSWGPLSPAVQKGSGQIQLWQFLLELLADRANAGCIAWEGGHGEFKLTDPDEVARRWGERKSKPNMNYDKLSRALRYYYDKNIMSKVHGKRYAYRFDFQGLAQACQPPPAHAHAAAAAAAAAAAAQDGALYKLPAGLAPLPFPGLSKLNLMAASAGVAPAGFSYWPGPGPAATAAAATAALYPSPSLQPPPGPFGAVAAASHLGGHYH
# Summary of the method: as §1
# [11] = target: ETV5 (Homo sapiens, UniProt P41161 1-510); settings: protein: recombinant; tags: N-terminal GST; dsDNA, one strand shown
# Summary of the method: as §1
# [12] = target: HSF1 (Homo sapiens, UniProt Q00613 1-529); settings: protein: recombinant; tags: N-terminal GST; chain copies: 3; dsDNA, one strand shown
# Summary of the method: as §1
# [13] = target: T8, SPIC (Homo sapiens, UniProt Q8N5J4 1-248); settings: protein: recombinant; tags: N-terminal GST; dsDNA, one strand shown
# T8 sequence: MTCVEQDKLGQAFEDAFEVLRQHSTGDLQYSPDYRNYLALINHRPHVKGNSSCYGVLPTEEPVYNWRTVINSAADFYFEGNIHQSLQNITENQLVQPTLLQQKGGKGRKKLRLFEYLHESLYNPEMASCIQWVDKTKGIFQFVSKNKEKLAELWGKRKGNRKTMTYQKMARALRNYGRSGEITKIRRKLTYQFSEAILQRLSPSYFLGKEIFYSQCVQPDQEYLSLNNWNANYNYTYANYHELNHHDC
# Summary of the method: as §1
# [14] = target: ELF4 (Homo sapiens, UniProt Q99607 1-663); settings: protein: recombinant; tags: N-terminal GST; dsDNA, one strand shown
# Summary of the method: as §1
# [15] = target: T9, ELK4 (Homo sapiens, UniProt P28324-2 1-405); settings: protein: recombinant; tags: N-terminal GST; dsDNA, one strand shown
# T9 sequence: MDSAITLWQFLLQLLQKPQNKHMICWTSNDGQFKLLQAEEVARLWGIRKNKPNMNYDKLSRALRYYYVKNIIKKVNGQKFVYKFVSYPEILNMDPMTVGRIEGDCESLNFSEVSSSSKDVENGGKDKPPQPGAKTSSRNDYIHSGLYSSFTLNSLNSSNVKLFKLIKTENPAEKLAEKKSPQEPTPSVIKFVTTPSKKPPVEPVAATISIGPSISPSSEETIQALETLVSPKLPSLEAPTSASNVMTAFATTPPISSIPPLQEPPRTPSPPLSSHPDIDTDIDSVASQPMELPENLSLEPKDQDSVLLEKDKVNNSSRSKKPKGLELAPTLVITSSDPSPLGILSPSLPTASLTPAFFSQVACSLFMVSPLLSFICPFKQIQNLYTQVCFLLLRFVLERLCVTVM
# Summary of the method: as §1
# [16] = target: T10, ETV2 (Homo sapiens, UniProt O00321 1-342); settings: protein: recombinant; tags: N-terminal GST; dsDNA, one strand shown
# T10 sequence: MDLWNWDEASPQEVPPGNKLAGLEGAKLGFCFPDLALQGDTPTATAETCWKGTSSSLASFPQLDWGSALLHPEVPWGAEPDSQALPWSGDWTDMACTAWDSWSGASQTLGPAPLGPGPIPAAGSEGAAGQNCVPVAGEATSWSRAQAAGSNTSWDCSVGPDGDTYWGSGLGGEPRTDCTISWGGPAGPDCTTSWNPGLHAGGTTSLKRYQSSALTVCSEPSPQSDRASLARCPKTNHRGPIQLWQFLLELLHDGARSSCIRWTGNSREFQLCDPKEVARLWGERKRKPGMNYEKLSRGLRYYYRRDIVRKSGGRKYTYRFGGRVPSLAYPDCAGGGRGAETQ
# Summary of the method: as §1
# [17] = target: T11, ELF3 (Homo sapiens, UniProt P78545 1-371); settings: protein: recombinant; tags: N-terminal GST; dsDNA, one strand shown
# T11 sequence: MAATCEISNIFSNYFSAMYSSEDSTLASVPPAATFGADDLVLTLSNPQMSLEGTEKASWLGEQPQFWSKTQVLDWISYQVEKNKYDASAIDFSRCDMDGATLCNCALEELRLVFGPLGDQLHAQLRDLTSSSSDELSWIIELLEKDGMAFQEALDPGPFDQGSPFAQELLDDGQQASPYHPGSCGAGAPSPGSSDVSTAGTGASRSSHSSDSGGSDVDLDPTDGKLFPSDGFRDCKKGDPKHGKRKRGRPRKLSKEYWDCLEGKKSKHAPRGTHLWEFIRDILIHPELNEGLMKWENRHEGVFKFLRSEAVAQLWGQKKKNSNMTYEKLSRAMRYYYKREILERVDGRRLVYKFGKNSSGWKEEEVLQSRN
# Summary of the method: as §1
# [18] = target: CRX (Homo sapiens, UniProt O43186 1-299); settings: protein: recombinant; tags: N-terminal GST; dsDNA, one strand shown
# Summary of the method: as §1
# [19] = target: ETV1 (Homo sapiens, UniProt P50549 1-477); settings: protein: recombinant; tags: N-terminal GST; dsDNA, one strand shown
# Summary of the method: as §1
# ELF1, sequence (P32519 whole entry): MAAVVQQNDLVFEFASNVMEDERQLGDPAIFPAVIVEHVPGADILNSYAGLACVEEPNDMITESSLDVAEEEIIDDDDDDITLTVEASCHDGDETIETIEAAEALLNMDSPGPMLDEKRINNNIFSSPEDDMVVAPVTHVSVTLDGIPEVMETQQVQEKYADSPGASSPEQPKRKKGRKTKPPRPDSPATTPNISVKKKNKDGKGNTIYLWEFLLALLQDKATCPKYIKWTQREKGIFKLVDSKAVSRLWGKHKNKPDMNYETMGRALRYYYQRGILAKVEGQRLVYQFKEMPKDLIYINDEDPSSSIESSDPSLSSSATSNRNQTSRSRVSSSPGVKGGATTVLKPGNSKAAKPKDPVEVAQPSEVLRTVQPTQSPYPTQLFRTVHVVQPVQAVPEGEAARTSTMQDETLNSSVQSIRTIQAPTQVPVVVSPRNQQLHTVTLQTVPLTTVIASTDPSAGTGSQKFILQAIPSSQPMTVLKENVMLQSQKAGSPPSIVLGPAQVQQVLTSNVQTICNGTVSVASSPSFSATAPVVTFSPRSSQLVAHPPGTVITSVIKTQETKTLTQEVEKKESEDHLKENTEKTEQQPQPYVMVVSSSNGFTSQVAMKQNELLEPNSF
# SPIB, sequence (Q01892 whole entry): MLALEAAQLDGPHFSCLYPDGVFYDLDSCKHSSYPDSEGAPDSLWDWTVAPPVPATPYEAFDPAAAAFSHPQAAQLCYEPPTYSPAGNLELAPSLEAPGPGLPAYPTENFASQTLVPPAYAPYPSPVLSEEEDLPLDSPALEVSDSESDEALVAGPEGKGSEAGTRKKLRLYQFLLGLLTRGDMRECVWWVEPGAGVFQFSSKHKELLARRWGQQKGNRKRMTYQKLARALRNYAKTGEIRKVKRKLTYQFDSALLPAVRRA
# ETV1, sequence (P50549 whole entry): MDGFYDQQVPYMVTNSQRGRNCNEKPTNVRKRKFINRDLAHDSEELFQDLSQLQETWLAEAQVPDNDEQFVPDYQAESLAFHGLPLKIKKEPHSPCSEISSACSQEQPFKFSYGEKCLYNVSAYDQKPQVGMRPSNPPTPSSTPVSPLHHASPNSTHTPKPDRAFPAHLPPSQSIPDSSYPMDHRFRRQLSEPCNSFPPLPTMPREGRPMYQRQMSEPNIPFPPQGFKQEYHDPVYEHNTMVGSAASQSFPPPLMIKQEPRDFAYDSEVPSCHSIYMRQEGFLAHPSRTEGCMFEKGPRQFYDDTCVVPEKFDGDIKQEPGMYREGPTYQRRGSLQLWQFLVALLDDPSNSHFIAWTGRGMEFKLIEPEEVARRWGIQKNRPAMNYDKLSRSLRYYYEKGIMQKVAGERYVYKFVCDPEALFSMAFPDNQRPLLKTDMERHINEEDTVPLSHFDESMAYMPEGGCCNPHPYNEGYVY
# ELF4, sequence (Q99607 whole entry): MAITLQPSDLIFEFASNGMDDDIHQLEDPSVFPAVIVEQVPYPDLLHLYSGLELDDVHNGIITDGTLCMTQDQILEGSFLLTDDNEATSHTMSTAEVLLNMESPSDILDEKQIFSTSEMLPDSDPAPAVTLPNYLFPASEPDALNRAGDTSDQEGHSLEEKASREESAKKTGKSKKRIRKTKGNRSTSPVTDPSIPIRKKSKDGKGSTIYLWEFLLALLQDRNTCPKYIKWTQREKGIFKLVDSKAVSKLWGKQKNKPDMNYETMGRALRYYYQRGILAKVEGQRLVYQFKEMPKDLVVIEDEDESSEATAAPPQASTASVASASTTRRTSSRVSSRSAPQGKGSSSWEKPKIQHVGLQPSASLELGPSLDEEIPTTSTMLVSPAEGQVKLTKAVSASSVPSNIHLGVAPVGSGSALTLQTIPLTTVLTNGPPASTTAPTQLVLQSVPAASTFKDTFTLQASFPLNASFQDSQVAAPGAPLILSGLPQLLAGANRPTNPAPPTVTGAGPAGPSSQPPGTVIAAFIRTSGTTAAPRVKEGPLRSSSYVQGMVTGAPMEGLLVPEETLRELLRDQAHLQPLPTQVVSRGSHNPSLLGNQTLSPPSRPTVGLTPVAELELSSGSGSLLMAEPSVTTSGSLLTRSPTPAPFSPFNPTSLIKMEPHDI
# CRX, sequence (O43186 whole entry): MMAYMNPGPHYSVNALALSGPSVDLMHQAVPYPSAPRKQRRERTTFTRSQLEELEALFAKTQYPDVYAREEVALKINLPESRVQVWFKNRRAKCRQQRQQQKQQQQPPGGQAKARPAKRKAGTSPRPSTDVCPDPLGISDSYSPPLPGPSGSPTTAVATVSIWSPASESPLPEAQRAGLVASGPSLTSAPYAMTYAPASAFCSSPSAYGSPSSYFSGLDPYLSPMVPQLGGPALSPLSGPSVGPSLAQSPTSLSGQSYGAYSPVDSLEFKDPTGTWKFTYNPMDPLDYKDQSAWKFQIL
# HSF1, sequence (Q00613 whole entry): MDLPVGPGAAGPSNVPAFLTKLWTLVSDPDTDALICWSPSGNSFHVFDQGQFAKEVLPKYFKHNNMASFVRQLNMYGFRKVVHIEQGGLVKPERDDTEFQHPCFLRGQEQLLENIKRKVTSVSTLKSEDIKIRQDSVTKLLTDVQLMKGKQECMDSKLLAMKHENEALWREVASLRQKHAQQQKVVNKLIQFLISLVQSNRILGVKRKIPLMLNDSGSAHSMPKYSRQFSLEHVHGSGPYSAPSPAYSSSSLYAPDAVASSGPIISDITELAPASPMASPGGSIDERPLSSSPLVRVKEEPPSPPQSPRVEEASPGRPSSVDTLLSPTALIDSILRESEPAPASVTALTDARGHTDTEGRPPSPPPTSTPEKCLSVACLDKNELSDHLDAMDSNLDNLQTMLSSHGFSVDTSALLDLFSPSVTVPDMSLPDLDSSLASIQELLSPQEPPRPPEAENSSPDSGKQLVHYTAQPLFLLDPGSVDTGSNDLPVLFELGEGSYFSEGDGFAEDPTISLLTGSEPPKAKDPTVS
# ETV5, sequence (P41161 whole entry): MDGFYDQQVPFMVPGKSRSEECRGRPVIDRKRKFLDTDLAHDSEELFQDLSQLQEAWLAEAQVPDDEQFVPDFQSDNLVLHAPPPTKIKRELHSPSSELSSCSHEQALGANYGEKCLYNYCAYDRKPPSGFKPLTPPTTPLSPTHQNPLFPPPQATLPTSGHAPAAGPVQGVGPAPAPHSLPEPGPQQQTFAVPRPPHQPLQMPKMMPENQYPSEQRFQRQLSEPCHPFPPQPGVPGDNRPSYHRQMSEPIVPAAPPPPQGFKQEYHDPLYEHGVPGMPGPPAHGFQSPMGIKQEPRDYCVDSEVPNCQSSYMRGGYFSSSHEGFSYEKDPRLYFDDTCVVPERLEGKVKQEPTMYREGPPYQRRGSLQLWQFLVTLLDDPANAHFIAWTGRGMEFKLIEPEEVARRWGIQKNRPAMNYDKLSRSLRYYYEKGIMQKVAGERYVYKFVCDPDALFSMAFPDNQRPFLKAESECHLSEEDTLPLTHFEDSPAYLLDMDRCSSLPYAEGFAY
sequence,measurement,setting,value
TACGAC,binding signal,[1],"1.33 fold enrichment (6-mer frequency, TF over GST control)"
same,binding signal,[2],"1.2 fold enrichment (6-mer frequency, TF over GST control)"
same,binding signal,[3],"1.29 fold enrichment (6-mer frequency, TF over GST control)"
same,binding signal,[4],"1.26 fold enrichment (6-mer frequency, TF over GST control)"
same,binding signal,[5],"1.27 fold enrichment (6-mer frequency, TF over GST control)"
same,binding signal,[6],"1.23 fold enrichment (6-mer frequency, TF over GST control)"
same,binding signal,[7],"1.25 fold enrichment (6-mer frequency, TF over GST control)"
same,binding signal,[8],"1.22 fold enrichment (6-mer frequency, TF over GST control)"
same,binding signal,[9],"1.36 fold enrichment (6-mer frequency, TF over GST control)"
same,binding signal,[10],"1.28 fold enrichment (6-mer frequency, TF over GST control)"
same,binding signal,[11],"1.18 fold enrichment (6-mer frequency, TF over GST control)"
same,binding signal,[12],"1.14 fold enrichment (6-mer frequency, TF over GST control)"
same,binding signal,[13],"1.22 fold enrichment (6-mer frequency, TF over GST control)"
same,binding signal,[14],"1.34 fold enrichment (6-mer frequency, TF over GST control)"
same,binding signal,[15],"1.3 fold enrichment (6-mer frequency, TF over GST control)"
same,binding signal,[16],"1.51 fold enrichment (6-mer frequency, TF over GST control)"
same,binding signal,[17],"1.31 fold enrichment (6-mer frequency, TF over GST control)"
same,binding signal,[18],"1.25 fold enrichment (6-mer frequency, TF over GST control)"
same,binding signal,[19],"1.37 fold enrichment (6-mer frequency, TF over GST control)"

# Source: publication PMC7862700, “An all-to-all approach to the identification of sequence-specific readers for epigenetic DNA modifications on cytosine”
